# Measured values as given in PubChem BioAssay AID720569 (National Center for Advancing Translational Sciences (NCATS), 2013).
# The other results are listed elsewhere or left out. Inconclusive results are not listed. Calls of active or inactive are those of the source. Calls follow the shape of the dose curve; as a rule, active = well fitted inhibition curve with a large enough effect; inconclusive = small, poorly fitted or top-dose-only effect; inactive = no such curve, though single readings can be large or run the other way.
# Test system: pyruvate kinase (Trypanosoma brucei)
# Assay: qHTS of Trypanosoma Brucei Inhibitors: Confirmatory Assay for Cherry-picked Compounds; also: nearly all actives have a fitted effect of over 70% in size
# Conditions: recombinant TbPYK, Kinase-Glo ATP luminescence; series mostly up to 76.9 µM; activity change, negative = inhibition: at the top concentration
# Excerpt: Members of the Trypanosomatidae family of parasitic protozoans cause a spectrum of diseases throughout the tropical and subtropical world. Sleeping sickness, caused by two subspecies of Trypanosoma brucei, is endemic to areas of sub-Saharan Africa, while Chagas' disease, a manifestation of Trypanosoma cruzi infection, is prevalent throughout Central and South America. In addition, many species of Leishmania are responsible for a range of cutaneous and visceral diseases, causing ulcers, destructive lesions and kalaazar, a lethal infection of the viscera. These diseases cause severe public health and economic burdens on populations that are often already caught in a tragic cycle of poverty, poor nutrition and disease. Collectively, parasites of the trypanosomatid family infect 30 million people worldwide (~500 million live in endemic areas), and account for ~130K deaths annually. Existing treatments have developed little in the past 50 years, and suffer from toxicity, poor efficacy and resistance; the goal of this project is to develop lead drugs that will be suitable for entry into pre-clinical trials. […] Glycolysis in axenically cultured T. cruzi, representing the intracellular pathogenic stage, is also essential for these parasites. {Engel, 1987} This project aims to discover and optimize selective inhibitors of the glycolytic enzyme pyruvate kinase (PYK) from Trypanosoma brucei, the parasite that causes sleeping sickness. […] Trypanosomatid PYKs show significant differences from their human counterparts including only 47-50% sequence identity and different allosteric and activation properties.{Callens, 1992} To this end, a qHTS was done against the MLSMR to discover inhibitors. NIH Molecular Libraries Probe Production Network [MLPCN] NIH Chemical Genomics Center [NCGC] Grant: MH095452 PI Name: Malcolm Walkinshaw, University of Edinburgh
# Two uL of TbPYK/substrate buffer (columns 1-3, 5-48) are dispensed into Greiner white solid bottom 1536-well assay plates; column 4 receives only TEA buffer as 0x TbPYK controls. Compounds are then transferred via Kalypsys pin tool equipped with 1536-pin array (10 nL slotted pins, V&P Scientific, San Diego, CA). Following addition of compound, 2 uL of ADP (130 uM final concentration, all columns) is added to initiate the reaction. The plates are then incubated at room temperature for 45 minutes. Kinase-Glo Plus reagent is added (3 uL) and plates incubated for 10 minutes, before being transferred to a ViewLux high-throughput CCD imager (PerkinElmer) wherein single end-point measurements of luminescence are acquired using a clear filter. All reagents are diluted in an assay buffer consisting of 50 mM TEA (pH 7.2), 100 mM KCl, 10 mM MgCl2, 0.05% BSA and 0.01% Tween-20. All screening operations will be performed on a fully integrated robotic system (Kalypsys, San Diego, CA) containing one RX-130 and two RX-90 anthropomorphic robotic arms (Staeubli, Duncan, SC). Library plates will be screened starting from the lowest and proceeding to the highest concentration. Vehicle-only plates, with DMSO being pin-transferred to columns 5-48, will be inserted uniformly at the beginning and the end of each library in order to monitor and record any shifts in the background, which can be affected by reagent dispensers or loss in enzyme activity over time. Screening data will be corrected, normalized, and concentration-effect relationships will be derived by using publicly-available curve fitting algorithms developed in-house (http://ncgc.nih.gov/pub/openhts).
# % is scaled to controls: 0 for no effect and ±100 for the full control effect; potency is read from the fitted curve at half-maximal effect.
Structure (SMILES),Potency,"activity change, negative = inhibition"
CSc1c(SCc2ccccc2)cnn(Cc2ccccc2)c1=O,17.8 µM (active),–
N#Cc1c(N2CCCCC2)nc(N)c2c(N)nc(SCC(=O)O)cc12,31.6 µM (active),–
Cc1cc(C#N)c(SCC(N)=O)nc1-c1ccc(F)cc1,2.82 µM (active),–
Cc1ccc(C)c2c1cc(C)c1nnc(SCC(=O)Nc3cccc(C(=O)O)c3)n12,2.24 µM (active),–
O=c1ccc2c(-c3ccccc3S(=O)(=O)O)c3ccc(O)c(O)c3oc-2c1O,8.91 µM (active),–
Cc1c(C)c(C)c(S(=O)(=O)N2CCC3(CC2)OCCO3)c(C)c1C,–,5.05% (inactive)
O=C(Nc1ccc(S(=O)(=O)N2CCOCC2)cc1)c1ccc2ncsc2c1,10 µM (active),–
Cc1nc2ccc(S(=O)(=O)NCC(=O)O)cc2s1,6.31 µM (active),–
Cc1cccc(-n2c(N)c(C(=O)N3CCN(C)CC3)sc2=S)c1,1 µM (active),–
CC(=O)N1CC[n+]2c(-c3ccc([N+](=O)[O-])cc3)csc21,1.78 µM (active),–
CN(c1ccccc1)S(=O)(=O)c1cccc(NC(=O)Cc2ccc(Cl)cc2)c1,6.31 µM (active),–
Cc1ccc(/C=C/C(=O)Nc2ccc([N+](=O)[O-])c(NC(=O)/C=C/c3ccc(C)o3)c2)o1,17.8 µM (active),–
O=C(CN1CCN(c2ccc(O)cc2)CC1)Nc1ccc(-c2ccccc2)cc1,28.2 µM (active),–
COc1ccc(Cc2nnc(NS(=O)(=O)Cc3ccccc3)s2)cc1,–,-17.7% (inactive)
COc1cccc(C(=O)Nc2ccc(N3CCCC3)cc2)c1,20 µM (active),–
COc1cc(C2CC(=O)N3CN(Cc4ccccc4)CSC3=C2C#N)ccc1OCc1ccccc1 (centres undefined),0.126 µM (active),–
O=c1[nH]c2ccccc2n2c(-c3ccccc3)nnc12,0.126 µM (active),–
O=C1C=CC(=O)N1c1ccc(N2CCCCC2)cc1,7.08 µM (active),–
c1ccc(-c2nnc3n2NC(c2ccc4c(c2)OCO4)S3)cc1 (centres undefined),0.0708 µM (active),–
O=C(CN1CCN(c2ccc(O)cc2)CC1)Nc1cc(S(=O)(=O)N2CCOCC2)ccc1Cl,14.1 µM (active),–
O=C(CSc1ccc(-c2ccco2)nn1)Nc1cccc(F)c1,15.8 µM (active),–
COCCNC(=O)Nc1ccc2nc(-c3ccco3)c(-c3ccco3)nc2c1,11.2 µM (active),–
O=C(CCCCCn1c(=S)[nH]c2ccsc2c1=O)NC1CCCCC1,14.1 µM (active),–
Cc1nonc1C(=O)N/N=C/c1ccc(O)cc1,15.8 µM (active),–
NC(=O)c1c(Nc2nc3c(F)cccc3s2)sc2c1CCCC2,4.47 µM (active),–
C=CCn1c(=S)[nH]c2scc(-c3ccco3)c2c1=O,14.1 µM (active),–
Oc1c(CN2CCOCC2)ccc(CN2CCOCC2)c1O,20 µM (active),–
Cc1cc(C2=NNC(=Nc3ccc(S(=O)(=O)N4CCOCC4)cc3)SC2)c(C)n1CC1CCCO1 (centres undefined),11.2 µM (active),–
COC(=O)/C=C\C(=O)Nc1cccc([N+](=O)[O-])c1,–,-92% (inactive)
